# In PubChem BioAssay AID588342 (National Center for Advancing Translational Sciences (NCATS), 2011):
# Screen size: about 360,000 compounds; about 25,000 (6.9%) were called active. Inconclusive results (about 9%) are left out. Only a selection was taken, and actives are over-represented in it overall. Values without a mark were called inactive. Calls come from the whole dose curve; as a rule, active = well fitted inhibition curve with a large enough effect; inconclusive = small, poorly fitted or top-dose-only effect; inactive = flat fitted curve, though single readings scatter.
# Target: Luciferin 4-monooxygenase (Photinus pyralis) (UniProt P08659)
# Test: qHTS profiling assay for firefly luciferase inhibitor/activator using purifed enzyme and Km concentrations of substrates (counterscreen for miR-21 project); note: nearly all actives have a fitted effect of over 55% in size;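 for activity change, negative = inhibition: plate controls were vehicle for no effect and reference inhibitor for full effect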
# Conditions: purified FLuc, luminescence inhibition; series mostly up to 57.5 µM; activity change, negative = inhibition: at the top concentration
# How it was run: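 Purified P. pyralis luciferase, 10 nM final, with Km-level 10 uM D-luciferin and 10 uM ATP in 50 mM Tris acetate pH 7.5, 10 mM Mg acetate, 0.01% Tween-20, 0.05% BSA; 6-point qHTS titration about 60 µM downward; luminescence read.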
# Potency is the fitted concentration of half-maximal effect.
# Sequence of Luciferin 4-monooxygenase (Photinus pyralis) (P08659 whole entry, looked up): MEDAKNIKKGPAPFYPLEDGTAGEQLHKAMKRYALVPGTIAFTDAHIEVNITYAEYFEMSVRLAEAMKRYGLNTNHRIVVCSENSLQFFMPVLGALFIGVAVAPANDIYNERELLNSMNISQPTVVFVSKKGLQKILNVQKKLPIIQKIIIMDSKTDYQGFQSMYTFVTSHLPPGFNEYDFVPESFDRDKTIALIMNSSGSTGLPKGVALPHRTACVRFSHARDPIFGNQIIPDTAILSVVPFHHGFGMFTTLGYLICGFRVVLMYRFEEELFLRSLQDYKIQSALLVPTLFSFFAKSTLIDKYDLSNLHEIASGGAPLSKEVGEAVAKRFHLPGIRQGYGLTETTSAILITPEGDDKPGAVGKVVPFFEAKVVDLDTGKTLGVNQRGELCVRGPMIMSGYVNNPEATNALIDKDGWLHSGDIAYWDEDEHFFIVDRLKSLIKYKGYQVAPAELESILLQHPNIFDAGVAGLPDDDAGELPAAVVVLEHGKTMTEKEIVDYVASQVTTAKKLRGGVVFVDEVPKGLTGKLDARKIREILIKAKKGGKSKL
Compound,"activity change, negative = inhibition",Potency
Cc1c(C=O)c2ccccc2n1CC(=O)O,-1.92%,
Cc1ccc(S(=O)(=O)N(C)C)cc1NC(=O)c1ccccc1Br,-3.56%,
O=C(Nc1cccc(C(=O)N2CCCC2)c1)c1ccccc1,-2.48%,
CC1(C)CC(=O)c2c(n(S(=O)(=O)c3ccccc3)c3ccc(NS(=O)(=O)c4ccccc4)cc23)C1,1.26%,
COc1ccccc1N1CCN(C(=O)c2cn(-c3ccccc3)nc2-c2cccnc2)CC1,,9.53 µM (active)
O=C(NCc1ccco1)c1nc(-c2ccccc2)n(-c2ccccc2)n1,3.28%,
Cc1ccc(SCCC(=O)NCc2ccccn2)cc1,-0.446%,
CCOC(=O)c1scc(-c2ccc(C)cc2)c1S(=O)(=O)Nc1cc(C)ccc1C,-14.5%,
COc1ccc(CCNC(=O)CCCCn2c(=O)c3ccccc3n(Cc3ccccc3)c2=O)cc1OC,1.96%,
CCCCCCn1nnc2sc(-c3ccccc3)cc2c1=O,-2.55%,
Cc1ccc(-n2ncc3c(=O)n(Cc4cccc(C(F)(F)F)c4)cnc32)cc1C,-6.53%,
N#Cc1ccccc1NC(=O)c1cccc(COc2ccc(Cl)cc2Cl)c1,,13.5 µM (active)
Cc1ccc(C(=O)NCCSc2c(C)[nH]c3ccccc23)cc1C,3.87%,
CCc1ccc(N(CC(=O)NCc2cccnc2)S(=O)(=O)c2ccccc2)cc1,,0.135 µM (active)
CSc1nc2ccc(NC(=O)c3c(F)cccc3F)cc2s1,,19 µM (active)
Cc1ccc(Cn2c(C)c3cnn(CC(=O)NCc4ccccc4)c(=O)c3c2C)cc1,-15.1%,
CNS(=O)(=O)c1ccc(NC(=O)Nc2ccc3c(c2)OCO3)cc1,,6.01 µM (active)
O=C(CSCc1c(F)cccc1Cl)NCC1CCCO1 (centres undefined),2.11%,
COc1ccccc1N1CCN(CCCNC(=O)c2cnn(-c3ccccc3Cl)c2C2CCN(C(=O)OC(C)(C)C)CC2)CC1,-6.1%,
CCN(CC)C(=O)CSc1nc2ccccc2n1CC(=O)N1CCN(c2ccccc2OC)CC1,7.05%,
COc1ccc(C2NC(=S)NC3=C2CCc2ccccc23)cc1OC (centres undefined),4.29%,
COC(=O)[C@H](C)NC(=O)Nc1ccc(OC(F)(F)F)cc1,0.295%,

Compound,"activity change, negative = inhibition",Potency
COc1cccc(NC(=O)C(=O)c2cn(CC(=O)N3CCOCC3)c3ccccc23)c1,,5.36 µM (active)
COc1ccc(-n2ccnc(NCCc3ccc(Cl)cc3)c2=O)cc1OC,-9.74%,
COc1ccc(/C=C2\N=C3CCCN3C2=O)cc1,,15.1 µM (active)
COc1ccc(Cn2c(C(=O)O)c(CNCc3cccc(OC)c3)c3ccc(C)cc32)cc1,2.05%,
Cc1cc(C)c2oc(C(=O)Nc3ccc(S(=O)(=O)Nc4nccc(C)n4)cc3)cc(=O)c2c1,-0.483%,
O=C(NNC(=S)NC1CC2CCC1C2)c1ccc(Cl)cc1 (centres undefined),-11.8%,
Cc1nn(C)cc1/C=N/NC(=O)c1sc2ccccc2c1Cl,,26.9 µM (active)
CCc1cc2c(=O)c(-c3ccon3)c(N)oc2cc1OC,,2.39 µM (active)
CCN(CCCNC(=O)c1cc2cc3cc(OC)ccc3nc2s1)c1ccccc1,-6.12%,
CC1CCN(C(=O)COC(=O)CCC(=O)c2cccs2)CC1,-5.08%,
Cc1ccccc1C(=O)NCc1nc(-c2ccc(Cl)cc2)no1,-1.77%,
CN(C)S(=O)(=O)c1cccc(C(=O)OCC(=O)N2CCCC2=O)c1,0.332%,
CN(CC(=O)Nc1cccc(F)c1)C(=O)CC1CCCC1,3.45%,
COc1ccc(C(=O)OCC(=O)N2CC(=O)Nc3ccccc32)cc1Br,-0.738%,
CCn1cc2nc(SCc3ccccc3Cl)n(CCc3ccccc3)c(=O)c2n1,-10.6%,
CCCC(=O)Nc1cccc(NC(=S)NC(=O)C(C)Oc2ccc(Cl)cc2Cl)c1 (centres undefined),0.164%,
CN1CCN(CC(=O)Nc2cccc([N+](=O)[O-])c2)CC1,1.74%,
COc1cc(/C=C(/NC(=O)c2ccc(Cl)cc2Cl)C(=O)O)cc(OC)c1OC,0.539%,
Cc1ccccc1OCCC(=O)OCC(=O)NCCc1ccc(S(N)(=O)=O)cc1,0.732%,
CCOC(=O)c1c(S(=O)(=O)N2CCCC(C(=O)NCc3cccc(C)c3)C2)c(C)n(C)c1C (centres undefined),-1.83%,
Cc1ccccc1C(=O)N1CCN(c2ccc(NC(=O)c3cccs3)cc2)CC1,-1.16%,
c1ccc2c(c1)C(=NC1CCCCC1)NC2=NC1CCCCC1,1.79%,

Compound,"activity change, negative = inhibition",Potency
COc1cc(NC(=O)c2nc3ccccc3nc2C)cc(OC)c1OC,-14%,
CC(NS(=O)(=O)c1ccc(OCC(=O)N2CCCC2)cc1)c1ccccc1 (centres undefined),2.33%,
COC(=O)c1ccc(COC(=O)CNC(=O)c2cccc(OC)c2)o1,-18%,
O=C(CSc1nnc(Nc2ccccc2)s1)Nc1cccnc1Cl,,16.9 µM (active)
O=C1c2cccnc2C(Nc2ccc(S(=O)(=O)N3CCCCCC3)cc2)N1Cc1ccccc1 (centres undefined),-6.21%,
COc1ccc(-c2cc(C(F)(F)F)n3nc(-c4ccccc4)cc3n2)cc1OC,-0.561%,
COCCN(C(=O)CCC(=O)Nc1nccs1)C(C(=O)NCCC(C)C)c1ccc(F)cc1 (centres undefined),-0.256%,
CCCn1c(NCc2ccccc2F)nc2ccccc21,-15.2%,
COc1ccc(OCc2cc(C(=O)NCC3(C)COC3)no2)c(Cl)c1,,19 µM (active)
O=C(COC(=O)c1ccccc1Br)Nc1nnc(-c2ccccc2)o1,-7.96%,
Cc1sc2ncn(CC(=O)N3CCN(c4ccc(F)cc4)CC3)c(=O)c2c1S(=O)(=O)N1CCN(c2ncccn2)CC1,-11.7%,
CCOC(=O)C1CCN(c2ncnc3c2c(-c2ccccc2)cn3-c2ccc(C)cc2)CC1,-7.38%,
Cc1cccc(OC(=O)c2sc3ncn(C)c(=O)c3c2C)c1,,12 µM (active)
CCc1ccc(-c2cc3c(=O)n(CC(=O)NCCCN4CCN(Cc5ccccc5)CC4)nc(C)n3n2)cc1,,8.49 µM (active)
COc1cc(OC)c(NC(=O)c2cc(S(=O)(=O)N3CCCC3)cn2C)cc1Cl,-6.55%,
CCOCCCNC(=O)c1c(NC(=O)Cc2coc3c(C)c(C)ccc23)sc2c1CCC2,-13.5%,
Cc1cccc(NC(=O)c2ccc3nsnc3c2)c1C,-18.7%,
COc1ccccc1-c1nn(Cc2ccccc2)cc1C(=O)N1CCN(c2ncccn2)CC1,1.51%,
O=C(CCN1C(=O)C2C3CCC(C3)C2C1=O)Nc1ccc(Cl)cc1Cl (centres undefined),-0.123%,
CCOc1ccc(S(=O)(=O)Nc2nccs2)cc1,-0.677%,
